Among the data in PubChem BioAssay (NCATS) are Potency and viability values, retold here.

Each structure is given as a SMILES string. Records with an inconclusive call do not appear. Calls of active or inactive are those of the source. The call rests on the fitted dose curve; in most records, active means well fitted curve in the direction sought with a large enough effect; inconclusive means small, poorly fitted or top-dose-only effect, or another doubt; inactive means no such curve, though single readings can be large; an effect the other way counts as inactive or inconclusive.

A short description of test [1]: Quantitative High-Throughput drug screen in 47 multiple myeloma cell lines against the NCATS MIPE library collection: JIM3_ECACC cell viability assay (AID 1918963; further: nearly all actives have a fitted effect of over 35% in size; further: potency means the concentration at half of the fitted maximal effect). The method in brief: (§1)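 Relative luminescence from CellTiter-Glo served as the viability signal, referenced to DMSO-treated (100%) and cell-free medium (0%) controls. Treatment lasted 48 hours at 37C with 500 cells per well.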

A short description of test [2]: Quantitative High-Throughput drug screen in 47 multiple myeloma cell lines against the NCATS MIPE library collection: INA6_PLB cell viability assay (AID 1918965; further: nearly all actives have a fitted effect of over 55% in size; further: potency means the concentration at half of the fitted maximal effect). The method in brief:
as §1

Test [3] can be described thus: Quantitative High-Throughput drug screen in 47 multiple myeloma cell lines against the NCATS MIPE library collection: JJN3_DSMZ cell viability assay (AID 1918966; further: nearly all actives have a fitted effect of over 50% in size; further: potency means the concentration at half of the fitted maximal effect). The method in brief: (§2)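 Approved and investigational drugs from MIPE 4.0 were added by pin tool to 500 cells per well. After 48 hours at 37C, ATP-based CellTiter-Glo luminescence indicated remaining viability.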

Test [4] can be described thus: Quantitative High-Throughput drug screen in 47 multiple myeloma cell lines against the NCATS MIPE library collection: H1112_PLB cell viability assay (AID 1918967; further: nearly all actives have a fitted effect of over 30% in size; further: potency means the concentration at half of the fitted maximal effect). The gist of the method:
as §2

Test [5] is described as follows: Quantitative High-Throughput drug screen in 47 multiple myeloma cell lines against the NCATS MIPE library collection: Karpas25_ECACC cell viability assay (AID 1918968; further: nearly all actives have a fitted effect of over 35% in size; further: potency means the concentration at half of the fitted maximal effect). The gist of the method: as §2
Test [6] can be described thus: Quantitative High-Throughput drug screen in 47 multiple myeloma cell lines against the NCATS MIPE library collection: KMS12BM_JCRB cell viability assay (AID 1918971). Further: nearly all actives have a fitted effect of over 35% in size. Further: potency means the concentration at half of the fitted maximal effect. The method in brief: (§3)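 Myeloma cells (500 per well) were exposed to MIPE 4.0 compounds by pin transfer and incubated 48 hours at 37C, 5% CO2. Viability was read as ATP by CellTiter-Glo luminescence, normalised to DMSO (100%) and media-only (0%) wells.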

A short description of test [7]: Quantitative High-Throughput drug screen in 47 multiple myeloma cell lines against the NCATS MIPE library collection: KMS20_JCRB cell viability assay (AID 1918973). Further: nearly all actives have a fitted effect of over 45% in size. Further: potency means the concentration at half of the fitted maximal effect. The method in brief:
as §2

A short description of test [8]: Quantitative High-Throughput drug screen in 47 multiple myeloma cell lines against the NCATS MIPE library collection: KMS26_JCRB cell viability assay (AID 1918975). Further: nearly all actives have a fitted effect of over 45% in size. Further: potency means the concentration at half of the fitted maximal effect. The method in brief:
as §3

A short description of test [9]: Quantitative High-Throughput drug screen in 47 multiple myeloma cell lines against the NCATS MIPE library collection: NCIH929_DSMZ cell viability assay (AID 1918978). Further: nearly all actives have a fitted effect of over 35% in size. Further: potency means the concentration at half of the fitted maximal effect. The gist of the method:
(§4)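 Readout: median RLU from CellTiter-Glo after 5 min at room temperature. Preceding step was 48 h drug treatment of 500 cells/well at 37 °C, 5% CO2, with DMSO-only and media-only control wells.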

A short description of test [10]: Quantitative High-Throughput drug screen in 47 multiple myeloma cell lines against the NCATS MIPE library collection: OCIMY1_PLB cell viability assay (AID 1918979). Further: nearly all actives have a fitted effect of over 35% in size. Further: potency means the concentration at half of the fitted maximal effect. The gist of the method: as §4
The nature of test [11]: Quantitative High-Throughput drug screen in 47 multiple myeloma cell lines against the NCATS MIPE library collection: MM1S_ATCC cell viability assay (AID 1918980). Further: nearly all actives have a fitted effect of over 45% in size. Further: potency means the concentration at half of the fitted maximal effect. The method in brief: as §4
A short description of test [12]: Quantitative High-Throughput drug screen in 47 multiple myeloma cell lines against the NCATS MIPE library collection: LP1_DSMZ cell viability assay (AID 1918982). Further: nearly all actives have a fitted effect of over 35% in size. Further: potency means the concentration at half of the fitted maximal effect. The method in brief:
as §4

Test [13] is described as follows: Quantitative High-Throughput drug screen in 47 multiple myeloma cell lines against the NCATS MIPE library collection: KMS21BM_JCRB cell viability assay (AID 1918974). Further: potency means the concentration at half of the fitted maximal effect. The following applies: ATP luminescence, 48 h; viability: at 45.8 µM (top of the series). The gist of the method:
as §2

The nature of test [14]: Quantitative High-Throughput drug screen in 47 multiple myeloma cell lines against the NCATS MIPE library collection: MOLP8_DSMZ cell viability assay (AID 1918977). Further: nearly all actives have a fitted effect of over 45% in size. Further: potency means the concentration at half of the fitted maximal effect. The method in brief: as §4
Test [15] can be described thus: Quantitative High-Throughput drug screen in 47 multiple myeloma cell lines against the NCATS MIPE library collection: MM1R_ATCC cell viability assay (AID 1918981). Further: nearly all actives have a fitted effect of over 35% in size. Further: potency means the concentration at half of the fitted maximal effect. The method in brief:
as §4

Test [16] in a line: Quantitative High-Throughput drug screen in 47 multiple myeloma cell lines against the NCATS MIPE library collection: JIM1_ECACC cell viability assay (AID 1918964; further: potency means the concentration at half of the fitted maximal effect). The method in brief: as §2
Test [17] is described as follows: Quantitative High-Throughput drug screen in 47 multiple myeloma cell lines against the NCATS MIPE library collection: KMS27_JCRB cell viability assay (AID 1918970). Further: nearly all actives have a fitted effect of over 30% in size. The gist of the method: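 ATP-based viability (CellTiter-Glo luminescence) is measured in cells treated 48 h with approved and investigational drugs at 37 °C. Controls are DMSO-only wells for full viability and media-only wells for none.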

Test [18] is described as follows: Quantitative High-Throughput drug screen in 47 multiple myeloma cell lines against the NCATS MIPE library collection: KMS12PE_JCRB cell viability assay (AID 1918972). Further: nearly all actives have a fitted effect of over 30% in size. Further: potency means the concentration at half of the fitted maximal effect. The gist of the method:
as §1

Test [19] in a line: Quantitative High-Throughput drug screen in 47 multiple myeloma cell lines against the NCATS MIPE library collection: MMM1_PLB cell viability assay (AID 1918976). The gist of the method:
as §4

With `COC(=O)Nc1nc2ccc(C(=O)c3ccccc3)cc2[nH]1`, the Potency in test [1] is 2.96 µM (active); in [2], 1.18 µM (active); in [3] it was 2.64 µM (active); in test [4], 2.64 µM (active); in test [5] it was 3.72 µM (active); in [6], 1.48 µM (active). The Potency in [7] is 1.32 µM (active); in test [8], 8.33 µM (active); in test [9] it was 3.72 µM (active); in test [10] it was 0.833 µM (active); in [11] it was 3.72 µM (active); in test [12], 1.87 µM (active).
Take `CCCCCCNC(=O)n1cc(F)c(=O)[nH]c1=O`: the Potency in test [1] is 16.6 µM (active); in test [2], 11.8 µM (active); in [3], 23.5 µM (active); in test [4] it was 5.26 µM (active); in [6] it was 4.69 µM (active); in test [13], 0.332 µM (active). In addition, the Potency was 6.62 µM (active) in [14]; 11.8 µM (active) in test [9]; 20.9 µM (active) in test [11]; 4.18 µM (active) in test [15]; 11.8 µM (active) in test [12]. The Potency result in test [7] and in [10] was “inactive” each time.
As to `CN(C)CCc1c[nH]c2ccc(C[C@H]3COC(=O)N3)cc12`, the Potency result in test [1], in [16], in [5], in test [17], in test [6] and in [18] was “inactive” in each case. Moreover, the Potency entry in test [9], in test [15] and in test [12] was “inactive” throughout. Further, the Potency in test [2] was 13.2 µM (active).
Take `Cc1noc(NS(=O)(=O)c2ccc(N)cc2)c1C`: the Potency entry in test [1], in test [2], in test [4], in [5], in test [17] and in test [18] was “inactive” throughout. Moreover, the Potency entry in [13], in test [9], in [10] and in [12] was “inactive” each time.
As for `COC(=O)Nc1nc2ccc(Sc3ccccc3)cc2[nH]1`, the Potency in [1] is 0.833 µM (active); in [16] it was 0.833 µM (active); in test [2], 0.743 µM (active); in test [3], 10.5 µM (active); in test [6], 2.35 µM (active); in test [18], 0.833 µM (active). Also, the Potency in test [13] was 0.59 µM (active); in test [19], 18.7 µM (active); in test [14], 13.2 µM (active); in test [9] it was 8.33 µM (active); in [10], 3.32 µM (active); in test [11] it was 2.09 µM (active). Moreover, the Potency in test [12] is 2.35 µM (active).
`COc1ccc2c(c1)c(CC(=O)OCC(=O)O)c(C)n2C(=O)c1ccc(Cl)cc1`: the Potency entry in test [1], in test [16], in test [2], in [3], in [4] and in test [5] was “inactive” in each case. The Potency result in test [6], in [18], in test [14], in [9] and in [12] was “inactive” each time. In test [19], the Potency is 4.18 µM (active).
Take `CC(C)OC(=O)C(C(=O)OC(C)C)=C1SC=CS1`: the Potency entry in [1], in test [16], in [3], in test [18], in test [9] and in test [10] was “inactive” each time. The values for the Potency in test [6] and in [8] were 14.8 µM (active) and 0.003 µM (active), respectively. For the same molecule, the viability (as a rule, a read-out of living cells in per cent, often relative to untreated cells) in [13] was 403% (active).
Consider `CC(C)Cn1cnc2c(N)nc3ccccc3c21`, for which the Potency entry in [1], in test [4], in test [10] and in test [12] was “inactive” in each case. The Potency is 18.7 µM (active) in test [3], 14.8 µM (active) in [6], 16.6 µM (active) in test [19] and 4.69 µM (active) in test [11].
In the case of `CC(N)C12CC3CC(CC(C3)C1)C2` (stereo unspecified), the Potency entry in [1], in test [16], in test [2], in test [3], in test [5] and in test [17] was “inactive” each time. Besides, the Potency entry in test [18], in test [7], in test [8], in [14], in [9] and in test [11] was “inactive” throughout. Further, the Potency result in test [15] and in test [12] was “inactive” in each case.
Turning to `CC1=CC(=O)c2ccccc2C1=O`, the Potency entry in test [16] and in test [18] was “inactive” each time. The Potency was 8.33 µM (active) in [2]; 13.2 µM (active) in [3]; 20.9 µM (active) in test [4]; 9.35 µM (active) in test [5]; 10.5 µM (active) in test [8]; 8.33 µM (active) in test [19]. Further, the Potency in test [9] was 9.35 µM (active); in [11], 18.7 µM (active); in [15] it was 9.35 µM (active); in [12], 23.5 µM (active).
With `O=c1oc2c(O)c(O)cc3c(=O)oc4c(O)c(O)cc1c4c23`, the Potency entry in test [1], in test [2], in [4], in [5], in test [17] and in test [18] was “inactive” in each case. In addition, the Potency result in [9], in [10] and in test [15] was “inactive” each time.
For `CC[C@H](NC(C)C)[C@H](O)c1ccc(O)c2[nH]c(=O)ccc12`, the Potency result in [1], in test [16], in test [4], in test [17], in test [18] and in test [7] was “inactive” each time. Also, the Potency entry in [9] and in [12] was “inactive” throughout. For the same molecule, the Potency in [6] is 0.0235 µM (active); in test [11] it was 0.235 µM (active).
With `NC(=O)c1ccc2[nH]ccc2c1`, the Potency entry in [1], in [16], in test [2], in test [4], in test [5] and in test [6] was “inactive” throughout. Moreover, the Potency entry in test [18], in test [9] and in test [12] was “inactive” throughout.
Consider `CCN(CC)CC#CCOC(=O)C(O)(c1ccccc1)C1CCCCC1` (stereo unspecified), for which the Potency entry in test [1], in test [4], in [6], in [14] and in test [9] was “inactive” in each case. Besides, the Potency in [18] is 26.4 µM (active); in [13], 4.69 µM (active).
In the case of `CC(C(=O)O)c1ccc2c(c1)CC(=O)c1ccccc1S2` (stereo unspecified), the Potency entry in test [1], in [2], in [6], in [14], in test [9] and in test [10] was “inactive” in each case. In addition, in [12], the Potency entry was “inactive”. Further, the Potency in test [5] is 18.7 µM (active); in [13], 0.264 µM (active); in test [11], 2.96 µM (active).
With `CCN[C@H]1C[C@H](C)S(=O)(=O)c2sc(S(N)(=O)=O)cc21`, the Potency result in [1], in test [16], in test [2], in test [4], in test [5] and in test [17] was “inactive” each time. For the same molecule, the Potency entry in [6], in test [18], in [7], in test [14], in test [9] and in [10] was “inactive” throughout. Besides, the Potency entry in test [12] is “inactive”.
